Assay outcomes from PubChem BioAssay.
This excerpt belongs to a sample that is enriched for hits.
HT1080-NT tox – kills 2HG-producing HT-1080-NT fibrosarcoma cells | HT-1080-NT fibrosarcoma viability, CellTiter-Glo ATP luminescence, 48 h | Potency, µM (doses to about 46.1 µM), for inactives: at the highest dose activity, negative = less viability, hits mostly cytotoxic | actives 1.6% (n = 360,000);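 also: NT is the 2HG producing partner of a matched IDH1 knockdown line; potency is read from the fitted curve at half-maximal effect; 0% = DMSO-treated cells and -100% = media-only wells without cells; nearly all actives have a fitted effect of over 55% in size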
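Toxicity toward the 2HG-producing NT line was scored as %Activity, normalised to DMSO and no-cell wells, from CellTiter-Glo luminescence after 48 hours' treatment.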
TDP1 cell noCPT – qHTS for Inhibitors of human tyrosyl-DNA phosphodiesterase 1 (TDP1): qHTS in cells in absence of CPT; DT40 Tdp1-/- hTDP1 cells, no CPT, ATP luminescence, 48 h; actives 15% (n = 420,000); Potency, µM (titrated, usually from 46.2 µM), for inactives: at the top dose activity change, negative = growth inhibition, actives largely listed as inhibitors; also: potency is read from the fitted curve at half-maximal effect; nearly all actives have a fitted effect of over 55% in size
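Camptothecin absent (DMSO only). Human TDP1-complemented DT40 knockout cells, 400 cells/well, 37 °C for minimum 48 hr; ATP measured via CellTiter-Glo, 30 min dark incubation, luminescence.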
IL-1B inflam inh – blocks inflammasome-driven IL-1 beta release; THP-1 LPS/ATP IL-1B secretion, AlphaLISA, 16 h; stronger effect = lower value; actives 4.7% (n = 360,000); AID 743279; activity change, % at 57.5 µM; in the data active = activity change below about -50%; inconclusive = mostly about -30% to -49%
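Secreted IL-1B measured by AlphaLISA bead assay after 16 h compound exposure of THP-1 cells; compounds (final up to 57.5 uM) added 1 h before LPS (250 ng/mL) and ATP (1.25 mM) stimulation; lower signal means less secretion.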
ALOX12 inh – blocks human arachidonate 12S-lipoxygenase; P18054; Potency, µM (highest dose often 108 µM), for the others: at the highest dose activity change, negative = inhibition, hits mostly inhibitors; actives 1.1% (n = 580,000); purified 12hLO, xylenol orange hydroperoxide absorbance; also: potency is read from the fitted curve at half-maximal effect
Target sequence (P18054 whole entry, looked up): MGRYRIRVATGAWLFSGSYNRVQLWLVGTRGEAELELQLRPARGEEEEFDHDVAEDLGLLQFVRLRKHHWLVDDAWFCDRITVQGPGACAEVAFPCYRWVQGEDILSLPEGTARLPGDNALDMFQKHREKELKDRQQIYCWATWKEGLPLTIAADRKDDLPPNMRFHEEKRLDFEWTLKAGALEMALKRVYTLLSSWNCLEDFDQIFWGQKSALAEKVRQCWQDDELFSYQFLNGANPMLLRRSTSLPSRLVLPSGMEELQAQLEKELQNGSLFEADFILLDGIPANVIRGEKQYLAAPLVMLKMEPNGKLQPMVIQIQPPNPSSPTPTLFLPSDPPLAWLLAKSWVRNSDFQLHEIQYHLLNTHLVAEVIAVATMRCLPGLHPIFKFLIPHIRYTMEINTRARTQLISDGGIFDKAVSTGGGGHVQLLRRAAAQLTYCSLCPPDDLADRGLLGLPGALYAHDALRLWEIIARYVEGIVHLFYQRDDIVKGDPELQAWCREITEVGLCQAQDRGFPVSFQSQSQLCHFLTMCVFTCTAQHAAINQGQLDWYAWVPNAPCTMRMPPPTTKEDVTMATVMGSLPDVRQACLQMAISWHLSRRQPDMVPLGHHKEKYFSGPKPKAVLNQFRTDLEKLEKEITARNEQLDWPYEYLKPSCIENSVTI
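Hydroperoxide product was detected by ferrous iron/xylenol orange as the 573 to 405 nm absorbance ratio. Arachidonic acid at 40 uM (final) was turned over for 30 min at room temperature by 150 nM human 12hLO, pH 7.0 Hepes buffer, after 15 min compound preincubation.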
DT40 TDP1 CPT – growth inhibition of DT40 Tdp1-/-;hTDP1 cells with camptothecin (screen for TDP1 inhibitors). chicken DT40 Tdp1-/-;hTDP1 cells + 20 nM CPT, ATP luminescence, 48 h. Potency, µM (highest dose often 46.2 µM), without a hit: top-dose activity change, negative = growth inhibition, most hits filed as inhibitors. actives 12% (n = 420,000); also: potency is read from the fitted curve at half-maximal effect; nearly all actives have a fitted effect of over 55% in size
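Chicken DT40 Tdp1-/- cells complemented with human TDP1, 400 cells/well, exposed to compounds plus 20 nM camptothecin for at least 48 h at 37 C; viability read as ATP content by CellTiter-Glo luminescence.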
HT1080 IDH1KD tx – toxicity to HT-1080 IDH1 knockdown cells (counter line) | AID 686971 | actives 2% (n = 360,000) | HT-1080 IDH1 knockdown viability, ATP luminescence, 48 h | Potency, µM (top dose mostly 46.1 µM), without a hit: at the highest dose activity, negative = toxicity, hits mostly cytotoxic;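 also: potency is read from the fitted curve at half-maximal effect; 0% = DMSO wells and -100% = cell-free medium wells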
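In this qHTS, HT-1080 cells depleted of IDH1 are exposed for 48 h at 37 °C to compound titrations. Toxicity is scored from CellTiter-Glo luminescence, with DMSO as full viability and medium alone as none.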
The depositor's hits bear a star; ? = inconclusive; / = no result shown; [ ] = remark or other dose. Unless noted, calls follow the shape of the dose curve; as a rule, active = well fitted curve in the direction sought with a large enough effect; inconclusive = small, poorly fitted or top-dose-only effect, or another doubt; inactive = no such curve, though single readings can be large; an effect the other way counts as inactive or inconclusive. Unless noted, % is scaled to controls: 0 for no effect and ±100 for the full control effect.

SMILES | HT1080-NT tox | TDP1 cell noCPT | IL-1B inflam inh | ALOX12 inh | DT40 TDP1 CPT | HT1080 IDH1KD tx
CCOC(=O)c1ccc(Nc2nc(-c3ccccc3)no2)cc1 | / | / | / | 2% | / | /
COCCn1c(=O)n([C@H]2CCCN(C(=O)COc3ccccc3)C2)c2ncccc21 | / | / | / | 27% | / | /
CCc1cccc(CC)c1NC(=O)c1ccc2c(c1)CCC2 | / | / | / | 8% | / | /
CCc1c(C)nc2nncn2c1NCc1ccccc1 | / | 16µM* | / | -7% | ? | /
COc1cccc(COc2ccc3c(=O)c(-c4ccccc4OC)coc3c2)c1 | / | / | / | 33% | / | /
CC(C)S(=O)(=O)c1csc(C(=O)Nc2ccc(F)cc2)c1N | ? | ? | -27 | 6% | 21µM* | ?
CN(C)C(=O)c1c(NC(=O)c2ccccc2F)sc2c1CCC(C(C)(C)C)C2 (stereo unspecified) | / | / | / | -3% | / | /
O=C(NCCc1csc(-c2ccc(F)cc2)n1)c1ccc(Br)o1 | / | ? | / | -7% | 23µM* | /
CCOC(=O)c1cc(OCC(=O)NC(C)C(C)C)cc(C(=O)OCC)c1 (stereo unspecified) | 0% | -19% | 5 | 0% | -2% | -7%
COc1cc(/C=C(\C#N)c2nc3ccccc3[nH]2)ccc1OCc1cccc(C(F)(F)F)c1 | / | 9.2µM* | / | ? | 12µM* | /
CC(=O)Nc1nc2n(n1)C(c1ccc(F)cc1)C=C(c1ccc(Cl)cc1)N2 (stereo unspecified) | / | ? | / | 5% | ? | /
NS(=O)(=O)C1CCS(=O)(=O)C1 (stereo unspecified) | / | / | / | 33% | / | /
Cn1cc(CC(=O)Nc2ccc(C(F)(F)F)cc2)c2ccccc21 | / | / | / | -1% | / | /
CCCCN(C)CCNC(=O)c1cc2c(-c3ccccc3F)nn(C)c2s1 | 18µM* | ? | -97* | 20% | -12% | ?
CCCNC(=O)C(C)NC(=O)c1nn(C)c(=O)c2ccccc12 (stereo unspecified) | / | / | / | 32% | / | /
CC(Cc1ccco1)NC(=O)c1ccc(Cl)c(S(C)(=O)=O)c1 (stereo unspecified) | / | / | / | 42% | / | /
Cc1ccc(CSC2=Nc3ccccc3C3=NC(CC(=O)NCc4cccs4)C(=O)N23)cc1 (stereo unspecified) | / | 16µM* | / | 2% | 16µM* | /
COc1ccc(C(=O)Nc2cc(-n3cnnn3)ccc2N2CCCCC2)cc1Br | / | / | / | -13% | / | /
O=C(NCc1ccccc1)C1CCCN1S(=O)(=O)c1ccc(Cl)cc1 (stereo unspecified) | 14% | -27% | 0 | ? | ? | -1%
Cc1ccc(S(=O)(=O)N2C[C@H]3n4c(=O)ccc(=O)n4C[C@H](OC(=O)NCc4ccccc4F)[C@@]3(O)C2)cc1 | -27% | 21µM* | -108* | -16% | ? | ?
CCCCCCOc1ccc(CNc2cccc3ccccc23)cc1 | / | / | / | 4.5µM* | / | /
CCc1cc(=O)n(CC(=O)Nc2ccc(Br)cc2F)c(N2CCOCC2)n1 | / | / | / | 2% | / | /
O=C(Nc1ccc2nc(SCC(=O)N3CCOCC3)sc2c1)c1cccc(Cl)c1 | / | 18µM* | / | -32% | 15µM* | /
